Test results as given in PubChem BioAssay (NCI).
Compounds without any hit were thinned out: in the full panel of roughly 83,000, 20% have a hit.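 48-hour exposure, single concentration, 96-well plates; percent growth endpoint where 0 means no net growth. Active: below 10.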 Values without a mark were called inactive. Calls of active or inactive are those of the source.

Test system: OVCAR-4 ovarian
Assay: NCI-60 one-dose screen, 48 h (100 = growth as untreated, 0 = no growth, -100 = all killed)
Conditions: 10 µM unless noted

Row | SMILES | growth
1 | COc1ccc(C(=O)N2CCN(C(=O)c3cc(OC)c(OC)c(OC)c3)CC2)cc1OCCCCOc1cc2c(cc1OC)C(=O)N1CCC[C@H]1C=N2 | 112%
2 | Cn1c(-c2nonc2NC(=O)c2ccc(F)cc2)nc2ccccc21 | 114%
3 | O=C(NCCCN1CCN(CCCNC(=O)C2CCCCC2)CC1)C1CCCCC1 | 102%
4 | c1cc(-c2ccc3c(c2)OCO3)n2nccc2n1 | 98.1%
5 | O=C(CN1CCN(c2cc3c(cc2F)c(=O)c(C(=O)O)cn3C2CC2)CC1)Nc1ccc(C(=O)/C=C/c2ccc(Cl)cc2)cc1 | 95.4%
6 | CC(Cc1nnc(SCC(=O)Nc2ccc(I)cc2)n1N)c1ccccc1 (stereo not drawn) | 172%
7 | Cc1ccc2c(c1)C(C)Cc1c(ncnc1-n1cnc3ccccc31)N2C (stereo not drawn) | 30%
8 | CC1CCc2c(sc(NC(=O)CSc3nnc4ccccn34)c2C(N)=O)C1 (stereo not drawn) | 114%
9 | CC(=O)c1cc(C(=O)c2ccc3c(c2)Sc2ccccc2N3)c2cc(C)ccn12 | 38.1%
10 | CN(C)c1nc(N)c(N=O)c(N)n1 | 108%
11 | CC[C@H](C)[C@H]1NC(=O)[C@@H](N[C@](C)(O)[C@@H](N)CC(C)C)[C@@H](C)OC(=O)[C@H](Cc2ccc(OC)cc2)N(C)C(=O)[C@@H]2CCCN2C(=O)[C@H](CC(C)C)NC(=O)[C@@H](C)C(=O)[C@H](C(C)C)OC(=O)C[C@@H]1O | -6.08% (active)
12 | Cc1nc2scc(-c3ccccc3)n2c(=O)c1CCO | 93.8%
13 | Cc1ccc(Cn2c(-c3nonc3N)nc3ccccc32)cc1 | 87.1%
